G9a block = qHTS Assay for Inhibitors of Histone Lysine Methyltransferase G9a. AID 504332, 2011. Potency, µM (highest dose often 102 µM), inactives show at the top dose activity, negative = inhibition, usual class: inhibitors. actives 8.8% (n = 350,000). G9a H3K9 monomethylation, AlphaScreen, 2 h. Histone-lysine N-methyltransferase EHMT2 (Homo sapiens), Q96KQ7; further: on the % scale 0 is the no-effect control and ±100 the full control effect; nearly all actives have a fitted effect of over 75% in size
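Compounds were preincubated with 20 nM G9a for 15 min, after which biotinylated H3K9 peptide (500 nM) and SAM (20 uM) started a 2 h room-temperature reaction. Monomethylated product was quantified by antibody-based AlphaScreen chemiluminescence.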
ALOX12 inh = Primary qHTS assay for inhibitors of human arachidonate 12S-lipoxygenase (ALOX12): Round 2. Potency, µM (titrated, usually from 108 µM), for inactives: at the top dose activity change, negative = inhibition, usual class: inhibitors. purified 12hLO, xylenol orange hydroperoxide absorbance. actives 1.1% (n = 580,000). Polyunsaturated fatty acid lipoxygenase ALOX12 (Homo sapiens), P18054; further: on the % scale 0 is the no-effect control and ±100 the full control effect
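Hydroperoxide product was detected by ferrous iron/xylenol orange as the 573 to 405 nm absorbance ratio. Arachidonic acid at 40 uM (final) was turned over for 30 min at room temperature by 150 nM human 12hLO, pH 7.0 Hepes buffer, after 15 min compound preincubation.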
BAZ2B block = qHTS Assay for Inhibitors of BAZ2B. Bromodomain adjacent to zinc finger domain protein 2B (Homo sapiens), Q9UIF8. AlphaScreen BAZ2B-H3K14Ac peptide displacement. Potency, µM (doses to about 114 µM), inactives show at the highest dose activity change, negative = inhibition, actives largely listed as inhibitors. actives 4.4% (n = 360,000); further: on the % scale 0 is the no-effect control and ±100 the full control effect; nearly all actives have a fitted effect of over 60% in size
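Inhibition is scored as reduced AlphaScreen emission. The BAZ2B/b-H3(5-23)K14Ac complex (50 nM each) in PBS pH 7.4, 0.01% Tween-20 meets compound (up to 110 uM) for 30 min at RT before bead addition.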
Sfp PPTase inh = qHTS Assay for Inhibitors of Bacillus subtilis Sfp phosphopantetheinyl transferase (PPTase). 4'-phosphopantetheinyl transferase ffp (Bacillus subtilis), Q9F4F7. Biochemical Sfp PPTase activity, qHTS. Potency, µM, inactives show largest response in the series, negative = inhibition, actives largely listed as inhibitors. actives 3.5% (n = 310,000);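 further: the enzyme is Sfp with the accession as filed and its product quenches rhodamine fluorescence; 0% = enzyme reaction without inhibitor and -100% = no enzyme wells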
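Fluorescence-quenching assay: 15 nM Sfp-PPTase preincubated 15 min at room temperature with compound, then 5 uM rhodamine-CoA and 12.5 uM BHQ-2-labelled YbbR peptide added. Fluorescence (ex 525/em 598 nm) read at start and after 30 min; difference gives rate.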
HP1b chromo inh = HTS for Inhibitors of HP1-beta Chromodomain Interactions with Methylated Histone Tails. Chromobox protein homolog 1 (Homo sapiens), P83916. AlphaScreen HP1-beta / biotin-H3K9me3 peptide binding. Potency, µM (highest dose often 114 µM), for inactives: at the top dose activity change, negative = inhibition, usual class: inhibitors. actives 0.56% (n = 390,000). AID 540317, 2011; further: nearly all actives have a fitted effect of over 70% in size
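AlphaScreen: HP1-beta (50 nM) preformed 30 min with biotin-H3(1-18)K9me3 peptide (50 nM) in PBS pH 7.4, 0.01% Tween-20. Compound added for 30 min at RT, then streptavidin donor/nickel chelate acceptor beads (10 ug/mL) for 30 min.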
JMJD2A Tudor = qHTS Assay for Inhibitors of JMJD2A-Tudor Domain; Lysine-specific demethylase 4A (Homo sapiens), O75164; AlphaScreen JMJD2A-Tudor / H3K4me3 peptide binding; Potency, µM (top dose mostly 114 µM), for inactives: at the highest dose activity change, negative = inhibition, usual class: inhibitors; actives 4.4% (n = 390,000); further: on the % scale 0 is the no-effect control and ±100 the full control effect; nearly all actives have a fitted effect of over 50% in size
* hit, by the source's call; ? = inconclusive; · = no result given; ! = a repeat was not active; [ ] = dose if it differs, or a comment. Sampled rows, rich in hits. Any-hit rate of the full collection: about 8.7%. The call rests on the fitted dose curve; in most records, active means well fitted curve in the direction sought with a large enough effect; inconclusive means small, poorly fitted or top-dose-only effect, or another doubt; inactive means no such curve, though single readings can be large; an effect the other way counts as inactive or inconclusive. Potency means the concentration at half of the fitted maximal effect.

SMILES | G9a block | ALOX12 inh | BAZ2B block | Sfp PPTase inh | HP1b chromo inh | JMJD2A Tudor
COc1ccc(Cn2c(=O)c3sccc3n(CC(=O)NCc3ccccc3)c2=O)cc1 | · | 22% | · | · | · | ·
NCCSC1CC(=O)N(Cc2ccc(F)cc2)C1=O (stereo unspecified) | 40µM* | 11% | -5% | 6% | 36% | 2%
CN1C(=O)C(O)(CC(=O)/C=C/c2ccco2)c2ccccc21 (stereo unspecified) | ? | 7% | -13% | 25µM* | 59% | -15%
CNC(=S)N/N=C/c1c(F)cccc1F | · | -29% | · | · | · | ·
CC(C)CCC(CCN1CCOCC1)c1ccc2c(c1)OCO2 (stereo unspecified) | 45µM* | ? | ? | 79µM* | -52% | 3.2µM*
CCOC(=O)N1CCN(C(=S)NC(=O)c2ccc(F)c(F)c2)CC1 | 45µM* | -13% | -24% | 3% | 37% | -9%
CCc1cc[n+](-c2nc([O-])sc2C=O)cc1 | ? | ? | -35% | 50µM* | 31% | -18%[11.4 µM]
CCOC(=O)N/N=C\C=C\c1ccco1 | ? | ? | -23% | 45µM* | 29% | -16%
CCCc1cc(=O)n2[nH]c(NCc3c(Cl)cccc3Cl)nc2n1 | -51%[12.7 µM] | -19% | -10% | -1% | 16% | -13%
Cc1nc2ccc(C(=O)NCC(C)(C)CN(C)C)cc2nc1C | · | 11% | · | · | · | ·
COC(=O)c1c(C)sc(-c2c(-c3ccc4c(c3)OCCO4)[nH]c3[nH]c(=O)[nH]c(=O)c23)c1O | 14µM* | 25µM* | 35µM* | · | ? | 50µM*
CNC(=O)N1CCC(C2CCN(C(=O)c3ccc(OC)c(F)c3)C2)CC1 (stereo unspecified) | · | 23% | · | · | · | ·
COc1ccc(OC)c(Nc2cc(C(=O)NCCCN3CCOCC3)c3ccccc3n2)c1 | · | 11% | ? | -14% | -19% | ?
CN(C)c1cccc(NC(=O)c2ccco2)c1 | ? | -23% | ? | -3% | 15% | -24%
CCOC(=O)N/N=C(C)/C=C/c1ccco1 | 11µM* | -8% | 3% | -1% | 42% | -13%
Cc1sc(NC(=O)c2ccc(Cl)c(S(=O)(=O)N3CCOCC3)c2)nc1-c1ccc(F)cc1 | · | -29% | · | · | · | ·
CCNC(=O)[C@@H]1CCCN1[C@@H](C(=O)NC)c1ccccc1F | · | -9%[176 µM] | · | · | · | ·
Cn1cc(C2c3ccccc3C(=O)N2CC(=O)NCC(N)=O)c2ccccc21 (stereo unspecified) | · | 7% | · | · | · | ·
Nn1c(SCC(=O)NCCCc2ccccc2)nnc1-c1cccnc1 | 50µM* | 1% | -2% | -1% | 45% | 5%
Cc1ccc(NC(=O)c2cc(NC(=O)c3ccco3)ccc2N2CCOCC2)cc1 | -30%[59 µM] | 0% | 6% | -7% | 28% | -1%
COc1cccc(CNC(=O)CSc2nnc(C)c3c(C)n(-c4ccccc4)nc23)c1 | ? | -9% | -21% | · | 7% | -11%
Cc1nn(-c2ccccc2)c(N2CCCC2)c1/C=N/NC(=O)c1ccccc1O | 19% | -2% | -24% | 10% | 16% | -23%
Cc1nc2ccccc2c(=O)n1/N=C/c1ccccc1 | 28%[0.501 µM] | 13% | 0%[57.1 µM] | 7% | 30% | 1%
Cn1cnnc1SCC(=O)Nc1sc2c(c1C#N)CCCCC2 | 13µM* | ? | -29% | 50µM* | -18% | -36%
Cc1nc(NC(=O)c2csc3ccccc23)sc1C(=O)N(C)C | · | 11% | · | · | · | ·
SMILES | G9a block | ALOX12 inh | BAZ2B block | Sfp PPTase inh | HP1b chromo inh | JMJD2A Tudor
Cc1cccc(-c2nc(CN3CCCC(C(=O)NCCc4ccc(Cl)cc4)C3)c(C)o2)c1 (stereo unspecified) | ? | ? | 56µM* | · | 14% | ?
CN1CCN(Cc2coc3c(Cl)cc(Cl)cc3c2=O)CC1 | 25µM* | ? | 50µM* | 50µM* | ? | 8.9µM*
CN1CCOC(CNCc2cnc(C(C)(C)C)s2)C1 (stereo unspecified) | · | 23% | · | · | · | ·
CC1CCCN(C(=O)CCN2CCN(CCc3ccccc3)CC2)C1 (stereo unspecified) | · | 6% | · | · | · | ·
CCCc1ccc(-c2cc(N)n[nH]2)cc1 | 22% | 0% | 79µM* | 11% | 9% | -27%
Oc1ccccc1/C=N/Nc1ccccc1 | 8.9µM* | 32µM* | -36% | -4% | 22% | -32%
COc1ccc(CNC(=O)c2cc3ccccc3[nH]2)cc1 | · | -6% | · | · | · | ·
Cc1cc(/C=N/NC(N)=S)c(O)c(/C=N/NC(N)=S)c1 | 2% | ? | 3.2µM* | 11% | 31% | 13µM*
NCCCC(N)(C(=O)O)C(F)F (stereo unspecified) | 7.1µM*! | -2% | ? | -8% | 19% | -2%
O=C(NNS(=O)(=O)c1ccccc1[N+](=O)[O-])c1cccc(Br)c1 | -5% | ? | -20% | -12% | 21% | 11µM*
COc1cccc(N2C(=O)CC(N3CCN(c4ccc([N+](=O)[O-])cc4)CC3)C2=O)c1 (stereo unspecified) | ? | -25% | -11% | 20% | 10% | -24%
CC(C)N1C[C@H](C(=O)NCCOc2ccccc2)[C@H](C(=O)O)C1 | · | 48% | · | · | · | ·
Cc1nn(-c2ccccn2)c2c1-c1nc(N3CCOCC3)ncc1CC2 | ? | -22% | -26% | 45µM* | 24% | -10%
O=C(NC1CCN(c2cc(-c3cccs3)[nH]n2)CC1)c1cccc(F)c1 | · | 21% | · | · | · | ·
Cc1ccc(NC(=O)/C(C#N)=N/Nc2ccc(C(=O)O)cc2)c(C)c1 | -13%[12.7 µM] | -26% | -16% | 0% | 27% | 1%
COc1ccccc1Nc1ccc(C(=O)O)cc1[N+](=O)[O-] | ? | -7% | -34% | 14% | 10% | -28%
C[N+](C)(CCCCCCCCCC[N+](C)(C)C1CCCCC1)C1CCCCC1 | · | 16µM* | · | · | · | ·
CC1CCCN(C(=O)c2sc3cc([N+](=O)[O-])ccc3c2Cl)C1 (stereo unspecified) | 40%[0.501 µM] | 1% | 50µM* | -20% | ? | ?

Screening data deposited in PubChem by National Center for Advancing Translational Sciences (NCATS).
